Measurements as given in PubChem BioAssay AID1347131 (National Center for Advancing Translational Sciences (NCATS), 2019).
The campaign covered roughly 410,000 compounds. About 2,000 (0.49%) were called active. Where a call stands in place of a potency, no number is given. Inconclusive results (about 8%) are left out. Calls follow the shape of the full dose curve; tested in HEK293 reporter line. The full list was thinned out, with actives kept by preference.
Potency is read from the fitted curve at half-maximal effect.

Assay: qHTS Assay for Foot and Mouth Disease Virus Antivirals: Primary Screen against the MLPCN compound library; also: nearly all actives have a fitted effect of over 55% in size
Conditions: FMDV antiviral cell-based qHTS; series mostly up to 57.9 µM
In the case of `CCN(CC)S(=O)(=O)c1cc(-c2nnc(Nc3ccc(OC)c(C(N)=O)c3)c3ccccc23)ccc1C`, the Potency is reported as “inactive”.
For `COC(=O)c1nnn(-c2nonc2N)c1CSc1nc2ccccc2s1`, the Potency was “inactive”.
In the case of `Nc1cc(C(=O)OCC(=O)NCCNC(=O)COC(=O)c2ccc(Cl)c(N)c2)ccc1Cl`, the Potency is reported as “inactive”.
With `COc1cc(-c2cc(NC=O)c3ncc(-c4cccc(C(F)(F)F)c4)n3c2)cc(OC)c1OC` the Potency was “inactive”.
For `NC(=O)c1ccsc1NC(=O)CCS(=O)(=O)c1ccc(F)cc1`, the Potency was “inactive”.
With `COc1ccc2oc(C(=O)Nc3nc4ccc(S(C)(=O)=O)cc4s3)c(C)c2c1` the Potency was “inactive”.
With `Cc1ccc(CS(=O)(=O)c2ncc(Cl)c(C(=O)Nc3nc4ccc(F)cc4s3)n2)cc1` the Potency was “inactive”.
For `Cc1nn2c(=O)cc(COC(=O)c3ccc(C(C)(C)C)cc3)nc2s1`, the Potency was “inactive”.
For `Cc1cccc(NC(=O)c2ccc3c(=O)n4c(nc3c2)CCCCC4)n1`, the Potency was 12.6 µM (active).
In the case of `Cc1cc(C(=O)Nc2nc(C)c(C(=O)N(C)C)s2)ccc1[N+](=O)[O-]`, the Potency is reported as 15.8 µM (active).
For `O=C(OC1C2CCC1C1CN(CCc3ccccc3)CC12)c1ccccc1` (centres undefined), the Potency was “inactive”.
In the case of `Cn1c(=O)[nH]c(=O)c2c1nc(NCc1ccccc1)n2CCCc1ccccc1`, the Potency is reported as “inactive”.
In the case of `CC(C(=O)Nc1ccccc1-c1ccccc1)N(C)Cc1nc2ccccc2c(=O)[nH]1` (centres undefined), the Potency is reported as “inactive”.
In the case of `CCc1ccc(NC(=O)c2sc3nc(C)nc(N4CCN(c5ccccn5)CC4)c3c2C)cc1`, the Potency is reported as “inactive”.
With `Cc1ccc2nc(NC(=O)CSc3nccn3Cc3ccc(F)cc3)sc2c1` the Potency was “inactive”.
In the case of `CCc1ccc2oc(-c3cc(N)ccc3Cl)nc2c1`, the Potency is reported as 17.8 µM (active).
In the case of `Cc1occc1C(=O)NC1CCCN(Cc2ccc(Cl)cc2)C1` (centres undefined), the Potency is reported as “inactive”.
In the case of `C[C@H](NC(=O)c1ccc(C(C)(C)C)cc1)C(=O)N1CCN(C/C=C/c2ccccc2)CC1`, the Potency is reported as “inactive”.
In the case of `CCC(C)c1ccccc1OCCCCN1CCCC1` (centres undefined), the Potency is reported as “inactive”.
In the case of `Cc1ccccc1CN1C2=NCCN2c2ccccc21`, the Potency is reported as “inactive”.
In the case of `COC(=O)c1ccc(COc2ccc(/C=N/NC(N)=S)cc2)o1`, the Potency is reported as “inactive”.
With `COc1cccc(NC(=O)c2cc3ccccc3oc2=O)c1` the Potency was 20 µM (active).
With `Cc1cc(CN(C)C(=O)c2cc(COc3ccc4ncccc4c3)on2)on1` the Potency was “inactive”.
With `CC(NC(=O)C1CCN(CCOc2ccc(Cl)cc2)CC1)c1cccc2ccccc12` (centres undefined) the Potency was “inactive”.
In the case of `COc1ccc(C(=O)Nc2ccc(N3CCN(C(=O)c4ccccc4C)CC3)cc2)cc1`, the Potency is reported as “inactive”.
For `C=C[C@H](Cc1ccccc1)N(Cc1ccccc1)S(=O)(=O)N(Cc1ccccc1)[C@H](C=C)Cc1ccccc1`, the Potency was “inactive”.
In the case of `CCN(CC)S(=O)(=O)c1ccc(C)c(NC(=O)CSc2nc3ccc(C)cc3[nH]2)c1`, the Potency is reported as “inactive”.
In the case of `Cc1ccc(Nc2sc(C(=O)c3ccccc3)c(N)c2C(=O)Nc2ccc(Cl)cc2)cc1`, the Potency is reported as 15.8 µM (active).
In the case of `Cc1cccc(OCCCCn2nnc3sc4c(c3c2=O)CCC(C)C4)c1` (centres undefined), the Potency is reported as “inactive”.
